In PubChem BioAssay AID1259313 (Sanford-Burnham Center for Chemical Genomics, 2017) one finds Tm shift relative to glycine control data, which are given here for 96 compounds.

Hit rate of the full screen: of about 340,000 compounds, about 8,500 (2.5%) were called active. The full list was thinned out, with actives kept by preference. Unmarked numbers belong to inactive results.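 Rule for the calls: active = melting temperature shift of at least 10% of the positive control shift, at one fixed dose; inactive = the rest.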

The subject of the assay is Glutamate receptor ionotropic, NMDA 3A (GRIN3A) ligand-binding domain. The assay is described as follows: binders of NR3A ligand-binding domain, primary screen, biophysical, differential scanning fluorimetry, uHTS (AID 1259313). The settings on record: NR3A LBD differential scanning fluorimetry, at 25 µM, stronger effect = higher value, 0% = protein alone, 100% = glycine-bound protein.
As to `O=C1CCCC(O)=C1N=Nc1ccc2ncsc2c1`, the Tm shift relative to glycine control was -0.17%. To `COC(=O)c1nc(NC(=O)c2ccccc2)n[nH]1` belongs -2.48%. Under `COc1ccc(/C=N/Nc2ccccc2C(=O)O)cc1` stands -10.2%; under `O=C(NCCc1c[nH]c2ccccc12)C1CCN(Cc2ccc(Br)cc2)CC1`, -4.03%. To `CSc1cccc(NC(=S)N(C(C)C)C(C)c2ccccn2)c1` (stereo unspecified) belongs 13.8% (active); to `Cc1cc(/C=C2/NC(=O)NC2=O)c(C)n1-c1cccnc1`, -4.95%; to `FC(F)(F)Oc1ccc(NC(=S)NCc2ccccc2)cc1`, 0.09%.

As to `CCc1ccc2nc3sc(C(=O)Nc4nnc(CC)s4)c(N)c3cc2c1`, the Tm shift relative to glycine control is 2.24%. To `COc1ccc(NC(=O)CN2C(=O)CSc3ccc(S(=O)(=O)N4CCC(C)CC4)cc32)cc1` belongs -2.6%. Under `CC(=O)c1c(C)[nH]c(C(=O)OCC(=O)Nc2c(C)n(C)n(-c3ccccc3)c2=O)c1C` stands 0.41%; under `CCC1(C(=O)c2ccccc2)C(c2cccc([N+](=O)[O-])c2)C1(C(=O)OC)C(=O)OC` (stereo unspecified), -4.39%; under `COc1ccc(Cl)cc1NC(=O)COc1ccc2c(c1)OCO2`, -1.71%. To `CC(=O)c1ccc(OCCCC(=O)Nc2ccc(C)c(S(=O)(=O)N3CCOCC3)c2)cc1` belongs 1.04%. With `Cc1ccc(S(=O)(=O)N(C)c2nc3ccccc3n3c(C(C)C)nnc23)cc1`, the Tm shift relative to glycine control was 1.79%. Under `CC(=O)c1c(Nc2ccccc2)sc(C(=O)c2ccccc2)c1C` stands 13.4% (active); under `S=C(Nc1ccccc1)Nc1ccc2ccccc2c1`, 12.3% (active). Under `CCCCN(C)C(=O)C1CCN(Cc2ccccn2)CC1` stands 1.37%. To `CCCC(=O)NC(=S)Nc1ccc(CN2CCOCC2)cc1` belongs 1.2%; to `C=CCn1c(SCc2ccc(Cl)c(Cl)c2)nnc1C(CO)NC(=O)c1ccc(OC)cc1` (stereo unspecified), -6.08%; to `O=C(CSc1ccccc1)Nc1ccc(NC(=O)c2ccco2)cc1`, 11.8% (active). For the compound `CN(Cc1ccco1)S(=O)(=O)c1nnc(NC(=O)c2ccccc2)s1`, the Tm shift relative to glycine control is -1.03%.

As to `Cc1nn(-c2ccccc2)c2[nH]c(C(F)(F)F)cc(=O)c12`, the Tm shift relative to glycine control was -11.2%.

As to `Cc1ccc(C)c(NC(=S)NNC(=O)c2csc(C)c2)c1`, the Tm shift relative to glycine control is 1.94%.

`CN(Cc1ccccc1)C(=O)CCNC(=O)Cn1cnc2ccccc2c1=O`: the Tm shift relative to glycine control was 1.47%.

For the compound `Cc1cc(Cl)ccc1C(=O)C1CCCN(C(=O)CCN2CCCO2)C1` (stereo unspecified), the Tm shift relative to glycine control is -1.36%. Under `CC1CN(/C=C/C(=O)C(F)(F)F)CC(C)O1` (stereo unspecified) stands 0.33%; under `O=C(CSC1=NCCS1)Nc1nc(-c2ccccc2)cs1`, -5.63%.

Consider `CCOc1ccc2nc(NC(=O)CSc3nc4c(c(=O)n(C)c(=O)n4C)n3CC)sc2c1`, for which the Tm shift relative to glycine control was 1.39%. Take `O=C(/C=C/c1ccco1)Nc1cccc(-c2nc3ccccc3[nH]2)c1`: the Tm shift relative to glycine control was 22.5% (active). To `C=CCn1c(C)cc(C2=NNC(=NCC)SC2)c1C` belongs -0.92%; to `NS(=O)(=O)c1ccc(NS(=O)(=O)/C=C/c2ccccc2)cc1`, -15.1%; to `CCOc1ccc(NC(=O)CCS(=O)(=O)c2ccc3c(c2)CCCN3C(=O)CC)cc1`, -2.2%. To `COc1ccc(/C=C2/C(=O)OCc3cc(OC)c(OC)cc32)c(OC)c1` belongs 24.2% (active); to `O=C(NC(Cc1c[nH]c2ccccc12)C(=O)O)/C(=C/c1ccco1)NC(=O)c1ccccc1` (stereo unspecified), 5.13%; to `COc1ccc(N2C(=O)C(CC(=O)Nc3ccccc3)N(Cc3ccc(OC)c(OC)c3)C2=O)cc1` (stereo unspecified), -3.64%.

Take `CCOC(=O)c1cc2cc(C)ccc2[nH]1`: the Tm shift relative to glycine control was 0.1%. To `COc1cc(OC)cc(-c2cc3ccc(F)cc3cn2)c1` belongs 1.79%; to `Cc1cc(C(=O)NNC(=S)NC(C)c2ccccc2)cs1` (stereo unspecified), -0.62%; to `CCn1cc(NC(=O)Nc2ccc(OC)c(OC)c2)c(C(N)=O)n1`, -1.66%. As for `O=C(N/N=C/c1ccc(Cl)c(Cl)c1)c1ccc2nc[nH]c2c1`, the Tm shift relative to glycine control is 27.4% (active).

`COc1cccc(OC)c1C(=O)Nc1sc2c(c1C(N)=O)CCCC2`: the Tm shift relative to glycine control is -0.3%. With `COC(=O)c1ccccc1NC(=O)Cc1ccccc1OC`, the Tm shift relative to glycine control is -0.63%.

Take `CC(C)NC(=O)c1ccccc1S(=O)c1ccccc1C#N` (stereo unspecified): the Tm shift relative to glycine control was -0.24%. Turning to `Cc1ccc(S(=O)(=O)N2CCCCC2)cc1NC(=O)[C@@H]1CCCN1C(=O)c1cccs1`, the Tm shift relative to glycine control is -0.43%. Under `CCOc1ccc(Cn2nnc(C(=O)Nc3ccc(OC)cc3OC)c2N)cc1` stands 2.21%; under `O=C(O)c1ccccc1-c1ccccc1C(=O)Nc1ccccc1Br`, -1.03%; under `O=C(Nc1c(Cl)cccc1Cl)C1CCC1`, 12.7% (active). To `COCC(C)N=CC1=C(O)CC(C)(C)CC1=O` (stereo unspecified) belongs 1.32%; to `O=C(Nc1ccccc1)c1ccc(NC(=O)c2cccs2)cc1`, 27% (active). With `CCC(CC)NC(=O)CSc1nnc(-c2c[nH]c3ccccc23)o1`, the Tm shift relative to glycine control is 1.71%. Under `Cc1cc(C)cc(OCC(=O)NNC(=O)c2cc3ccccc3oc2=O)c1` stands 2.22%; under `Oc1ccc(Br)cc1/C=N/Nc1ccccn1`, -22%; under `C/C(=N\Nc1ccccc1)c1cccs1`, 1.45%. Under `Cc1ccc(NC(=O)c2cc(-c3ccccc3O)n[nH]2)cc1C` stands 26.2% (active); under `O=C(/C=C/NCc1ccc(F)cc1)c1ccccc1`, 0.09%. To `COc1ccccc1N1CCN(c2ncnc3sc(C)c(-c4ccccc4)c23)CC1` belongs 1.26%; to `O=C(N/N=C/c1ccc(OC(=O)c2ccccc2Cl)cc1)c1ccc(O)cc1`, 24.6% (active); to `CCc1ccc(NC(=O)Cn2nc(C)c([N+](=O)[O-])c2C)cc1`, -12.5%. For the compound `O=C(CSc1nc(Nc2ccccc2)nc(N2CCOCC2)n1)Nc1cc(Cl)ccc1O`, the Tm shift relative to glycine control is 32.6% (active). Turning to `CCC(CC)C(=O)Nc1cccc(C(=O)N2CCCC2)c1`, the Tm shift relative to glycine control is -2.45%.

`CC(C)Oc1ccc(/C=C(\NC(=O)/C=C/c2ccco2)C(=O)NCCc2nc3ccccc3[nH]2)cc1`: the Tm shift relative to glycine control was -0.09%. To `Cc1ccccc1-n1nnnc1SCCCC(=O)c1ccc(F)cc1` belongs 3.17%. To `O=C(O)CSc1ccc(S(=O)(=O)N2CCCC2)cn1` belongs 0.42%; to `CC(/C=N/NC(=O)c1cc(-c2ccc3ccccc3c2)n[nH]1)=C\c1ccco1`, 16.4% (active). Under `CC(=O)n1c(C=Nc2ccccc2)c(O)c2ccccc21` stands 0.18%.

Take `C=CCn1c(=NC(=O)c2ccc(S(=O)(=O)N3CCCC3)cc2)sc2cc(NC(C)=O)ccc21`: the Tm shift relative to glycine control is 18.6% (active).

As to `CC1=NN(C(N)=S)C(=O)C1N=Nc1cc(Cl)ccc1Cl` (stereo unspecified), the Tm shift relative to glycine control was 8.72%. Under `O=C(CSc1nnc(COc2ccc(Cl)cc2)n1Cc1ccco1)N1CCNC1=O` stands 14.1% (active); under `COc1ccc(CNC(=O)CCCn2nc(C)c([N+](=O)[O-])c2C)cc1`, 2.36%. To `O=C(Nc1ccc(Br)cc1)c1cccc(NC(=O)C2C3CC4OC(=O)C2C4C3)c1` (stereo unspecified) belongs -8.89%; to `O=C(Nc1ccc(C(F)(F)F)cc1)c1cccc(-n2cnnn2)c1`, -5.14%. To `Cc1ccc2occ(/C=N/NC(=O)c3ccccc3C)c(=O)c2c1` belongs -0.75%. On to `C/C(N)=C(/C#N)C(=O)COC(=O)c1cc(-c2cccc(Br)c2)nc2ccccc12`, for which the Tm shift relative to glycine control is 30.1% (active). `Cc1ccc(CSc2nc3[nH]ncc3c(=O)[nH]2)cc1`: the Tm shift relative to glycine control is -1.69%. Under `CC(Oc1ccc(Cl)cc1Cl)C(=O)/C=C/N(C)C` (stereo unspecified) stands -0.27%.

As to `C=CCSc1nsc(NC(=O)Nc2cccc(C(C)=O)c2)n1`, the Tm shift relative to glycine control was 15.6% (active). Under `CC1(C)C=Cc2c(ccc3c2OC[C@@H](c2ccc(O)cc2O)C3)O1` stands 8.09%. With `FC(F)(F)c1cccc(N/N=C/c2ccccc2)c1`, the Tm shift relative to glycine control was 6.56%. Take `O=C(Nc1ccc(Cl)cc1)C1c2cccc[n+]2CC(=O)N1Cc1ccc2c(c1)OCO2` (stereo unspecified): the Tm shift relative to glycine control was 0.68%. Under `Cc1ccc(Cc2cncc(O)c2)cc1S(=O)(=O)O` stands 0.09%. Under `Cc1ccc(C2CC(c3cccc(NS(C)(=O)=O)c3)=NN2S(C)(=O)=O)cc1` (stereo unspecified) stands -1.41%. Under `CCCc1cc(=O)oc2c(C)c(OC(C)C(=O)NCC(O)c3ccccc3)ccc12` (stereo unspecified) stands 0%; under `CO[C@@H]1[C@@H](OC(N)=O)[C@@H](O)C(Oc2ccc3c(O)c(NC(=O)c4ccc(O)c(CC=C(C)C)c4)c(=O)oc3c2C)OC1(C)C` (stereo partly specified), -12.2%.

As for `COc1cc(C(C)=O)ccc1OC(=O)CN1C(=O)c2ccccc2C1=O`, the Tm shift relative to glycine control was -1.44%. As for `CCOC(=O)c1ccc(NC(=O)c2c(N)n(C)c(=O)[nH]c2=O)cc1`, the Tm shift relative to glycine control is 0.72%. Under `O=C(Nc1ccccc1-c1ccccc1)c1cccs1` stands -0.76%; under `O=C(Nc1ccc(NC(=O)c2ccc3c(c2)OCO3)cc1)c1cccc(Cl)c1`, 4.36%; under `Cc1ccc(Oc2cc(NC(=O)CCCn3nc(C)c([N+](=O)[O-])c3C)cc([N+](=O)[O-])c2)cc1`, 14.9% (active). With `C=CCc1cccc2cc(C(=O)NC3CCCC3)c(=O)oc12`, the Tm shift relative to glycine control is -0.75%. To `COC(=O)C(C)Oc1ccc2c(-c3cccc([N+](=O)[O-])c3)cc(=O)oc2c1` (stereo unspecified) belongs 0.72%; to `COc1ccc(N2CCN(CCCNC(=O)C3CCN(S(=O)(=O)N4CCOCC4)CC3)CC2)cc1`, 1.84%.

Regarding `CC(C)c1ccc(NC(=S)NNc2ccc(Cl)c(C(=O)O)c2)cc1`, the Tm shift relative to glycine control was -0.77%. As to `CCCCCCC(=O)Nc1nc(C)c(-c2csc(Nc3cccc(OC)c3)n2)s1`, the Tm shift relative to glycine control is 4.39%. Consider `COC(=O)Nc1ncc(CN2CCCCC2)s1`, for which the Tm shift relative to glycine control is 0.99%.

With `O=C(N/N=C/c1c[nH]c2ccccc12)c1ccccc1O`, the Tm shift relative to glycine control was 37% (active). To `CC1CCCN(C(=O)c2cc(-c3ccco3)nc3ccccc23)C1` (stereo unspecified) belongs 1.06%.
